Laboratory results published in PubChem BioAssay (EPA / NIEHS).
Records with an inconclusive call do not appear. Activity calls are given as the source filed them. How the source made its calls: active means hit-call score of the fitted dose curve at least 0.9, where 1 is the maximum; inconclusive means response in the unintended direction; inactive means score below 0.9. Peptide text beside a SMILES is read from it.

Columns and labels:
[1] = biological target: human Peroxisome Proliferator-activated Receptor alpha (PPARa), PPARA (gene 5465) (UniProt Q07869); test: ATG_PPARa_TRANS: Attagene TRANS-FACTORIAL HepG2 Assay for human Peroxisome Proliferator-activated Receptor alpha (PPARa) (AID 2283001)
human Peroxisome Proliferator-activated Receptor alpha (PPARa), PPARA (gene 5465), sequence (Q07869 whole entry, looked up, the tested form may be a part): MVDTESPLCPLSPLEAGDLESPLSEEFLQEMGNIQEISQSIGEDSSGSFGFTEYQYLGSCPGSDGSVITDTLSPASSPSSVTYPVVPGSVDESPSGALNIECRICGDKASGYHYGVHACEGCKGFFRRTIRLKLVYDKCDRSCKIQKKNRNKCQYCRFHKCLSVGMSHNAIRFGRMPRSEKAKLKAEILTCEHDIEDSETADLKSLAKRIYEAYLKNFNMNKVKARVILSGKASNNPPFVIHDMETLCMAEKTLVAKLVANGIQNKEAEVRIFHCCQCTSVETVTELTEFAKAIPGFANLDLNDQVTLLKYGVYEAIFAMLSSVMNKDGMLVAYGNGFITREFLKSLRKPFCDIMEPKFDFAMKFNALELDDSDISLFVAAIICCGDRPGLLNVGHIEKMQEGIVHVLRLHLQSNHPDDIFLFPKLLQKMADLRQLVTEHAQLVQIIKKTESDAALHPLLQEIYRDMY
Procedure, shortened: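 Transient HepG2 transfection, GAL4-UAS reporters, NR-Gal4 chimeras; 24 h compound exposure. Readout: reporter transcripts by RT-PCR, 6-FAM primer extension, HpaI digest, capillary electrophoresis. Positive direction vs DMSO baseline.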

[2] = biological target: human Retinoic Acid Receptor gamma (RARg), RARG (gene 5916) (UniProt P13631); test: ATG_RARg_TRANS: Attagene TRANS-FACTORIAL HepG2 Assay for human Retinoic Acid Receptor gamma (RARg) (AID 2283009)
human Retinoic Acid Receptor gamma (RARg), RARG (gene 5916), sequence (P13631 whole entry, looked up, the tested form may be a part): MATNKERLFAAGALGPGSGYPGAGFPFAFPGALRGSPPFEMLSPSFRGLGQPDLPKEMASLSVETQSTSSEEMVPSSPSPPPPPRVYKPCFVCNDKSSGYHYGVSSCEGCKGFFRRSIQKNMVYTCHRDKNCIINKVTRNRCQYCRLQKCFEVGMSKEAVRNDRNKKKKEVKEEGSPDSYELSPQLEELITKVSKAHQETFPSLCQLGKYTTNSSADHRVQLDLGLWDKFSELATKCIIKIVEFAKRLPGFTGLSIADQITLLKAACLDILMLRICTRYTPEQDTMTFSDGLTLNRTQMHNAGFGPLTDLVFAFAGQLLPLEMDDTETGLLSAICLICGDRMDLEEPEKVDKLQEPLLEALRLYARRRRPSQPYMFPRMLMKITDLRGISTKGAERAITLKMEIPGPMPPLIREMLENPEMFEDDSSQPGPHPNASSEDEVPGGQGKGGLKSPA
Procedure, shortened: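 Readout: reporter transcript levels via RT-PCR, 6-FAM primer-extension labelling, HpaI digestion and capillary electrophoresis. Cells: HepG2 carrying transfected RARg-GAL4 chimera plus UAS reporter set. Dosing 24 h; DMSO negative control.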

[3] = biological target: human RAR-related Orphan Receptor gamma (RORg), RORC (gene 6097) (UniProt P51449); test: ATG_RORg_TRANS: Attagene TRANS-FACTORIAL HepG2 Assay for human RAR-related Orphan Receptor gamma (RORg) (AID 2283011)
human RAR-related Orphan Receptor gamma (RORg), RORC (gene 6097), sequence (P51449 whole entry, looked up, the tested form may be a part): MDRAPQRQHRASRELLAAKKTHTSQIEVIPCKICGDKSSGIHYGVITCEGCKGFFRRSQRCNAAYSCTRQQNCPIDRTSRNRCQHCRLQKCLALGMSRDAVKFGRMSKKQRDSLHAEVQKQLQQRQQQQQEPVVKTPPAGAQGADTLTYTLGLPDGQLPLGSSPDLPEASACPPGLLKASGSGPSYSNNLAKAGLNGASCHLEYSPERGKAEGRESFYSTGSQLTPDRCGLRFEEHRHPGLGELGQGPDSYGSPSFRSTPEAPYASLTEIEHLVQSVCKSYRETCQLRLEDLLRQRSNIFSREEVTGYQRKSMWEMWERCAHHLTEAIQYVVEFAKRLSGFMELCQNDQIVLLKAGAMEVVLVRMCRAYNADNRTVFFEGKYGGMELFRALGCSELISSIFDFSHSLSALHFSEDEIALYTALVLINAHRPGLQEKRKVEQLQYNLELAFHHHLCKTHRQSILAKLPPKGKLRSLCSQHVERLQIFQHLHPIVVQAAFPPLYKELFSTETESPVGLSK
Procedure, shortened: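 Readout: reporter transcript induction (RT-PCR, fluorescent primer extension, capillary electrophoresis) after 24 h compound exposure of transiently transfected HepG2 cells carrying a RORg-Gal4 chimera and GAL4-UAS reporters; DMSO served as baseline, with increasing signal fitted.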

[4] = biological target: human Retinoid X Receptor beta (RXRb), RXRB (gene 6257) (UniProt P28702); test: ATG_RXRb_TRANS: Attagene TRANS-FACTORIAL HepG2 Assay for human Retinoid X Receptor beta (RXRb) (AID 2283013)
human Retinoid X Receptor beta (RXRb), RXRB (gene 6257), sequence (P28702 whole entry, looked up, the tested form may be a part): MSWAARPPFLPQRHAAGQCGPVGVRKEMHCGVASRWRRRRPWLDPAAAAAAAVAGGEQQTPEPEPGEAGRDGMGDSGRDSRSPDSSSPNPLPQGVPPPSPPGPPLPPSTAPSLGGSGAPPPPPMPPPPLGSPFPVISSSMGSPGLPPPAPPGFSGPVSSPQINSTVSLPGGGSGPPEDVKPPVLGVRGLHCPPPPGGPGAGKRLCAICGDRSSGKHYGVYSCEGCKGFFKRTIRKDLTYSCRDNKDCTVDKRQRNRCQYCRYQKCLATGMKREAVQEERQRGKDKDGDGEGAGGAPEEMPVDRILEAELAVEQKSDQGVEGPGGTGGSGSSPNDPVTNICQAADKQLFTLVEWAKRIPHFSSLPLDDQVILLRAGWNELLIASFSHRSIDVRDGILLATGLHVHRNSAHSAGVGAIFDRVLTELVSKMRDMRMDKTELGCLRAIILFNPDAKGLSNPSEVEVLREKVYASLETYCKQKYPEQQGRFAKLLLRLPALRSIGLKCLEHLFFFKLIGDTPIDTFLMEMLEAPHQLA
Procedure, shortened: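 Read-out: reporter mRNA induction via RT-PCR plus capillary electrophoresis fluorescence, analysed as signal increase relative to DMSO. Cells were human HepG2, transiently transfected with GAL4-UAS reporter constructs and chimeric receptor-Gal4 fusions, dosed for 24 h.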

[5] = biological target: Peroxisome proliferator-activated receptor gamma (Homo sapiens) (UniProt P37231); test: ATG_PPARg_TRANS: Attagene TRANS-FACTORIAL HepG2 Assay for human Peroxisome Proliferator-activated Receptor-gamma (PPARg) (AID 2283007)
Peroxisome proliferator-activated receptor gamma (Homo sapiens), sequence (P37231 whole entry, looked up): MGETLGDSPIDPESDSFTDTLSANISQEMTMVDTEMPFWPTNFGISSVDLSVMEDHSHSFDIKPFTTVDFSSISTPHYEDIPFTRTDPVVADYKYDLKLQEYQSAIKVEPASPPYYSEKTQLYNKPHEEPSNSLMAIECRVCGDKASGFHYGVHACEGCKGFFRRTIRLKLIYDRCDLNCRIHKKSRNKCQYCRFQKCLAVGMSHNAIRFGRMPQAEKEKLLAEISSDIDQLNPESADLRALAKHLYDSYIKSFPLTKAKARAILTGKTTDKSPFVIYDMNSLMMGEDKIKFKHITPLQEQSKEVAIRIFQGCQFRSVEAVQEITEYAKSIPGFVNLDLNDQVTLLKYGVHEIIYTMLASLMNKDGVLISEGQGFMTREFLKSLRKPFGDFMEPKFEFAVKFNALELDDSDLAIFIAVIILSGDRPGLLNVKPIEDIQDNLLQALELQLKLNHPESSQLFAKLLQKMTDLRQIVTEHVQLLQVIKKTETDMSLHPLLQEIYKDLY
Procedure, shortened: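 Twenty-four hours after chemical dosing of transiently transfected HepG2 cells, isolated RNA was converted to cDNA, reporter sequences amplified and 6-FAM-labelled, then HpaI-digested and analysed by capillary electrophoresis. Signal increase against DMSO was fitted.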

[6] = biological target: Retinoic acid receptor RXR-alpha (Homo sapiens) (UniProt P19793); test: ATG_RXRa_TRANS: Attagene TRANS-FACTORIAL HepG2 Assay for human Retinoid X Receptor alpha (RXRa) (AID 2283012)
Retinoic acid receptor RXR-alpha (Homo sapiens), sequence (P19793 whole entry, looked up, the tested form may be a part): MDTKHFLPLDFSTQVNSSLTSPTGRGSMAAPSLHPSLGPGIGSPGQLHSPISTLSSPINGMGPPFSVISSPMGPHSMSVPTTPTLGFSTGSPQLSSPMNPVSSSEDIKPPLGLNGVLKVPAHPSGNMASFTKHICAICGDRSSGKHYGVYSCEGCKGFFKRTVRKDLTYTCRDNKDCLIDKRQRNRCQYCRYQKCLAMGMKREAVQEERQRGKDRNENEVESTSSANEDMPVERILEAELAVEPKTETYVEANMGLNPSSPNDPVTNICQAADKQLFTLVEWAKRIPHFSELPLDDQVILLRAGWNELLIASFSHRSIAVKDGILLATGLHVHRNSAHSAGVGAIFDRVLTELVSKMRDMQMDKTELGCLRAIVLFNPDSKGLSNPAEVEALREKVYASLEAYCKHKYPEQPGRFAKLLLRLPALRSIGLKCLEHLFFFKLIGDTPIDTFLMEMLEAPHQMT
Procedure, shortened: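 Read-out: fluorescent reporter-transcript fragments quantified by capillary electrophoresis after RT-PCR. Transiently transfected HepG2 cells carrying GAL4-UAS reporters and NR-GAL4 chimeras were exposed to chemical for 24 h; activity scored as increase over DMSO.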

[7] = biological target: human Peroxisome Proliferator-activated Receptor delta (PPARd), PPARD (gene 5467) (UniProt Q03181); test: ATG_PPARd_TRANS: Attagene TRANS-FACTORIAL HepG2 Assay for human Peroxisome Proliferator-activated Receptor delta (PPARd) (AID 2283002)
human Peroxisome Proliferator-activated Receptor delta (PPARd), PPARD (gene 5467), sequence (Q03181 whole entry, looked up, the tested form may be a part): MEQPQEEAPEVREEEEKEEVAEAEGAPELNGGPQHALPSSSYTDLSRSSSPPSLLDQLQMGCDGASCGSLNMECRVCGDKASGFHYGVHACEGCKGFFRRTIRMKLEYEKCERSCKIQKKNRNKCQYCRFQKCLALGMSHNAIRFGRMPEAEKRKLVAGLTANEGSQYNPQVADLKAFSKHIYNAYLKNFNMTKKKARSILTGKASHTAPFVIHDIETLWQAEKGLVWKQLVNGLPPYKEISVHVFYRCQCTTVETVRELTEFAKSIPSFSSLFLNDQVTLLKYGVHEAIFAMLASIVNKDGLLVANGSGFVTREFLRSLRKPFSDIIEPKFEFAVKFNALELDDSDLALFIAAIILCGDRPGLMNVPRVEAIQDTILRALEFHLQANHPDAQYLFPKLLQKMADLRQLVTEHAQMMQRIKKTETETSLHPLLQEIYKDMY
Procedure, shortened: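 Read-out: reporter mRNA induction, quantified by fluorescent RT-PCR products resolved by capillary electrophoresis. Human HepG2 liver cells carried transiently transfected Gal4-UAS reporter constructs with chimeric NR-Gal4 fusions. Cells were dosed for 24 h; DMSO served as baseline.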

[8] = biological target: human Retinoic Acid Receptor beta (RARb), RARB (gene 5915) (UniProt P10826); test: ATG_RARb_TRANS: Attagene TRANS-FACTORIAL HepG2 Assay for human Retinoic Acid Receptor beta (AID 2283004)
human Retinoic Acid Receptor beta (RARb), RARB (gene 5915), sequence (P10826 whole entry, looked up, the tested form may be a part): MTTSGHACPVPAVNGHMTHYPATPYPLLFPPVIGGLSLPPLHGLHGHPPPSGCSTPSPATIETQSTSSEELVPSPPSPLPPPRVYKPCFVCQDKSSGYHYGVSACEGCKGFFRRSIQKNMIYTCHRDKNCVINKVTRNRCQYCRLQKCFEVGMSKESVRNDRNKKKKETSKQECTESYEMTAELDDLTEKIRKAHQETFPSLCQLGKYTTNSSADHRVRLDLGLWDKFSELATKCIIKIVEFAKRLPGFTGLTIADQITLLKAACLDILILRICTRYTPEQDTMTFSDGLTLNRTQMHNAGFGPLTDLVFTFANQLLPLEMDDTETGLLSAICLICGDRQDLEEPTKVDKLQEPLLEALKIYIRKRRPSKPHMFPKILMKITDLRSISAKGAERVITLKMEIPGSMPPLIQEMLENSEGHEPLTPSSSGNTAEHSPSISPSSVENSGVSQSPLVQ
Procedure, shortened: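 HepG2 cells transiently transfected with multiplexed GAL4-UAS reporter units expressing chimeric NR–Gal4 fusions; 24 h compound exposure. Reporter mRNA quantified by RT-PCR, 6-FAM labelling, HpaI digestion and capillary electrophoresis; gain-of-signal fitted against DMSO baseline.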

[9] = biological target: Retinoic acid receptor alpha (Homo sapiens) (UniProt P10276); test: ATG_RARa_TRANS: Attagene TRANS-FACTORIAL HepG2 Assay for human Retinoic Acid Receptor alpha (RARa) (AID 2283005)
Procedure, shortened: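 HepG2 transiently transfected with multiplex GAL4-UAS reporter units including a human RARa–GAL4 chimera; 24 h compound exposure. Reporter mRNA quantified by RT-PCR, 6-FAM labeling and capillary electrophoresis; gain of signal versus DMSO.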

[10] = biological target: Nuclear receptor subfamily 1 group I member 2 (Homo sapiens) (UniProt O75469); test: ATG_PXR_TRANS: Attagene TRANS-FACTORIAL HepG2 Assay for human Pregnane X Receptor (PXR) (AID 2283008)
Nuclear receptor subfamily 1 group I member 2 (Homo sapiens), sequence (O75469 whole entry, looked up, the tested form may be a part): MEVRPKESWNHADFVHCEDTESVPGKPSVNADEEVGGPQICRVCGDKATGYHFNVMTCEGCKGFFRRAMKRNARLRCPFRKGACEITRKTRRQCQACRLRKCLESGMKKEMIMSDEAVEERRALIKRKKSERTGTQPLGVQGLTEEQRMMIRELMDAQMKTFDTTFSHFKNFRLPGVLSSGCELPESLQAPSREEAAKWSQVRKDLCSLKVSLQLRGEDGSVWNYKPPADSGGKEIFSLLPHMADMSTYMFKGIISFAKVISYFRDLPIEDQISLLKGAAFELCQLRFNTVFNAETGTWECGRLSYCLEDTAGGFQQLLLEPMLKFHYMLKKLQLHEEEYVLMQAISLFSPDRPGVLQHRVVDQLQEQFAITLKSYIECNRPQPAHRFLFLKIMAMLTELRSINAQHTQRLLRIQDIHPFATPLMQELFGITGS
Procedure, shortened: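 HepG2 transfected (FuGene 6) with GAL4-UAS reporter units + PXR-Gal4 chimera; dosed 24 h. Total RNA → oligo(dT) RT → PCR → 6-FAM primer extension → HpaI cut → CE. Gain-of-signal vs DMSO.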

[11] = biological target: human RAR-related Orphan Receptor beta (RORb), RORB (gene 6096) (UniProt Q92753); test: ATG_RORb_TRANS: Attagene TRANS-FACTORIAL HepG2 Assay for human RAR-related Orphan Receptor beta (RORb) (AID 2283010)
Procedure, shortened: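 HepG2, transient MRTU transfection (GAL4-UAS reporters, exogenous NR-Gal4 chimeras); 24 h compound exposure; total RNA → RT-PCR → 6-FAM primer extension → HpaI digest → CE fluorescence. Positive direction vs DMSO baseline.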

[12] = biological target: human Thyroid Receptor alpha (THRa1), THRA (gene 7067) (UniProt P10827); test: ATG_THRa1_TRANS: Attagene TRANS-FACTORIAL HepG2 Assay for human Thyroid Receptor alpha (THRa1) (AID 2283014)
human Thyroid Receptor alpha (THRa1), THRA (gene 7067), sequence (P10827 whole entry, looked up, the tested form may be a part): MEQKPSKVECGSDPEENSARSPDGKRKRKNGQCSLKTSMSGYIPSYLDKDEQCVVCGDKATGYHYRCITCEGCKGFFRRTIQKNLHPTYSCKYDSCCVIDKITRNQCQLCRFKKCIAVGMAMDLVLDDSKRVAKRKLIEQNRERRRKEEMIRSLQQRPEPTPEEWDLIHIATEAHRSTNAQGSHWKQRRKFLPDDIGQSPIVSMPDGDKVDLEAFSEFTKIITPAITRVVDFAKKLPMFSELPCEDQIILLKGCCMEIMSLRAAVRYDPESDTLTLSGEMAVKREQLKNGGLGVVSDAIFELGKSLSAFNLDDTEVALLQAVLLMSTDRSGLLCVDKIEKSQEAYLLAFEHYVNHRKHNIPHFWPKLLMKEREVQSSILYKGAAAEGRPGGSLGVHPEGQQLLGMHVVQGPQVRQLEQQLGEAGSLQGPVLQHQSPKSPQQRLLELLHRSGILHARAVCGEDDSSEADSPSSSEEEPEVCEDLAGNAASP
Procedure, shortened: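 HepG2 cells transiently transfected with multiplexed GAL4-UAS reporter units for exogenous chimeric THRa1-Gal4; reporter mRNA measured 24 h after dosing by RT-PCR, 6-FAM labelling, HpaI digestion and capillary electrophoresis. Gain-of-signal fitted versus DMSO baseline.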

Measured: AC50

O=C(OCCc1ccccc1)c1ccccc1
inactive: [1] | [2] | [3] | [4]

O=C1c2ccccc2C(=O)c2cc(S(=O)(=O)O)ccc21
inactive: [1] | [5] | [6] | [4]

COC(=O)[C@H](Cc1ccccc1)NC(=O)[C@@H](N)CC(=O)O (H-Asp-Phe-OMe)
not listed: [1] | [3] | [4] | [6]
inactive: all other assays above

C=C(C)C(=O)OCCOC(=O)C(=C)C
active: [5] 62.2 µM
not listed: [1] | [3] | [12]
inactive: all other assays above

CCCCOCCOC(=O)COc1ccc(Cl)cc1Cl
inactive: [1] | [5] | [11] | [3]

c1ccc2cnccc2c1
inactive: [1] | [5] | [11] | [6]

C1CCSC1
inactive: [1] | [5] | [4]

CCC(C)(O)CCCC(C)C (configuration not stated)
inactive: [1] | [5] | [10] | [6] | [4]

Cc1cc(C)n(CO)n1
inactive: [7] | [8] | [5] | [3] | [4]

CCOC(=O)OC(=O)OCC
inactive: [1] | [10] | [2] | [6] | [12]

Cc1ccccc1CCO
inactive: [1] | [11] | [6] | [4]

CCCCC(=O)O
inactive: [8] | [9] | [2] | [11]

CCCCNS(=O)(=O)c1ccc(C)cc1
inactive: [7] | [10] | [6] | [12]

CC(C)(CO)C(O)C(=O)NCCCO (configuration not stated)
inactive: [7] | [5] | [11] | [3] | [6]

Cc1ccc(S(=O)(=O)N=C=O)cc1
inactive: [7] | [5] | [10] | [3] | [6] | [4]

CCc1occc(=O)c1O
inactive: [7] | [6]

COCC(=O)O
inactive: [9] | [5] | [3] | [6] | [12]

CC(C)(C)C1CCC(=O)CC1
inactive: [7] | [10] | [2] | [11] | [3] | [6] | [4]

CCCCC1CCC(=O)O1 (configuration not stated)
inactive: [8] | [9] | [5] | [2] | [6] | [4]

CC(C)(C)NC(=O)[C@H]1CC[C@H]2[C@@H]3CC[C@H]4NC(=O)C=C[C@]4(C)[C@H]3CC[C@]12C
active: [10] 19.8 µM
inactive: [7] | [6]

CCOC(=O)CC(=O)c1ccccc1
inactive: [7] | [5] | [10] | [3]

c1ccc(-c2nc3ccccc3[nH]2)cc1
inactive: [7] | [5] | [6] | [4] | [12]
active: [10] 23.4 µM

CC(C)(O)Cc1ccccc1
inactive: [8] | [9] | [10] | [11] | [12]

CC1CCC(C(C)(C)S)C(=O)C1 (configuration not stated)
inactive: [7] | [6] | [4]
active: [5] 81.1 µM

CCCCOCCOCCOC(C)=O
inactive: [7] | [3] | [6] | [12]

N#Cc1ccc(C2CCCc3cncn32)cc1 (configuration not stated)
inactive: [8] | [5] | [2] | [3] | [6]

CC(C)C(=O)OCCOc1ccccc1
inactive: [7] | [5] | [11] | [3]

C[Si]1(C)O[Si](C)(C)O[Si](C)(C)O[Si](C)(C)O[Si](C)(C)O1
inactive: [7] | [5] | [10] | [6] | [12]

CCCCC(CC)COS(=O)(=O)O (configuration not stated)
inactive: [7] | [10] | [12]

CCc1cccc(CC)c1
inactive: [9] | [5] | [2] | [4]

Cc1cccc(C(C)(C)C)c1O
inactive: [9] | [5] | [2] | [6]
active: [10] 19.9 µM | [4] 46.4 µM

CCCCCCCCCC(C)=O
inactive: [7] | [5] | [10] | [6] | [4] | [12]

COc1cc(C)ccc1O
inactive: [7] | [9] | [5] | [11] | [6] | [4] | [12]

CCOc1ccc(NC(N)=O)cc1
inactive: [9] | [5] | [2] | [11] | [4] | [12]

CCCCCCCCCCCCCc1ccccc1
not listed: [1] | [2] | [8] | [9]
inactive: all other assays above

CCCCOC(=O)C(C)CC (configuration not stated)
inactive: [7] | [10] | [3] | [4]

CC(C)=NNC(N)=S
inactive: [7] | [10] | [6] | [4] | [12]

CC1CC(=O)CC(C)(C)C1 (configuration not stated)
inactive: [7] | [10] | [2]

CC(CC(C)C)=NO
inactive: [7] | [9] | [11] | [6]

Cc1cc(=O)[nH]c(=O)[nH]1
inactive: [7] | [10] | [6] | [12]

COc1cc(O)c(C(=O)c2ccccc2)cc1S(=O)(=O)O
inactive: [7] | [5] | [10] | [6] | [4]

OCCCc1ccccc1
inactive: [9] | [5] | [2] | [11] | [6] | [4]

CCCC/C=C/C=C\C=O
active: [5] 7.73 µM
inactive: [7] | [6]

CC(C)c1cc(C(C)C)cc(C(C)C)c1
active: [10] 26.9 µM | [6] 6.06 µM | [4] 0.399 µM
inactive: [7] | [9] | [5]

C=Cc1ccc(OC(C)=O)cc1
inactive: [7] | [5] | [10] | [11] | [6] | [4] | [12]

CC(=O)OC1CCCCC1
inactive: [7] | [9] | [10] | [2] | [11] | [3] | [6]

O=C(O)CCCC(=O)O
inactive: [7] | [5] | [10]

CC(C)OC(=O)c1ccccc1
inactive: [8] | [9] | [2] | [11] | [3] | [6]

CCCCCOC(=O)CCCCC
inactive: [12]

CCCCCCOc1ccc(N)cc1
inactive: [5] | [10]

Cc1noc(NS(=O)(=O)c2ccc(N)cc2)c1C
inactive: [9] | [6] | [12]

CN1CCN(C)CC1
inactive: [3] | [6] | [12]

NNS(=O)(=O)c1ccc(Oc2ccc(S(=O)(=O)NN)cc2)cc1
inactive: [5] | [10] | [11]

CC1(C)[C@@H]2CC[C@@]1(C)C(=O)C2
inactive: [9] | [10] | [2] | [6] | [12]

CC(=O)CC(=O)Nc1ccccc1C
inactive: [2] | [11] | [4]

CC(C)c1ccc(O)c(C(C)C)c1
active: [6] 54.6 µM | [4] 9.23 µM
inactive: [5] | [2]

CCN1CCCC1=O
inactive: [5] | [6] | [12]

CC(C)(c1ccccc1)c1ccc(Nc2ccc(C(C)(C)c3ccccc3)cc2)cc1
inactive: [5] | [10] | [11] | [4]

C=Cc1cccc(C)c1
inactive: [5] | [10] | [3] | [4] | [12]

CCCCc1ccc(Cl)cc1
inactive: [5] | [10] | [6] | [4]

COc1nccnc1CC(C)C
inactive: [10] | [2] | [12]

CCCCOCC(C)O (configuration not stated)
inactive: [5] | [10] | [2] | [6] | [4] | [12]

CC(C=O)c1ccccc1 (configuration not stated)
inactive: [5] | [11] | [6] | [4]
active: [10] 5.82 µM

CC1=CP(=O)(c2ccccc2)CC1 (configuration not stated)
inactive: [9] | [10] | [2] | [3] | [6] | [4] | [12]

CC1=CCC(C(C)C)C=C1 (configuration not stated)
inactive: [5] | [4]
active: [10] 7.16 µM

CCCC(CC)c1ccccc1 (configuration not stated)
inactive: [5] | [10] | [2] | [3] | [6]
active: [4] 66.4 µM
